Holding throughout (test): NCI-60 one-dose screen, 48 h (100 = growth as untreated, 0 = no growth, -100 = all killed)
The subject of test [1] is HCT-15 colon. The settings on record: 10 µM unless noted.
Test [2] concerns SNB-19 CNS. The settings on record: 10 µM unless noted.
Test [3] has as its system U251 CNS. The settings on record: 10 µM unless noted.
In test [4] the test system is PC-3 prostate. The settings on record: 10 µM unless noted.
Test [5] deals with SK-MEL-5 melanoma. The settings on record: 10 µM unless noted.
Test [6] relates to UACC-62 melanoma. As to conditions: 10 µM unless noted.
The subject of test [7] is LOX IMVI melanoma. As to conditions: 10 µM unless noted.
In test [8] the test system is SK-MEL-28 melanoma. As to conditions: 10 µM unless noted.
For test [9], the system named is SK-MEL-2 melanoma. As to conditions: 10 µM unless noted.
The test system of test [10] is EKVX NSCLC. As to conditions: 10 µM unless noted.
Test [11] deals with SN12C renal. As to conditions: 10 µM unless noted.
Test [12] deals with UO-31 renal. The settings on record: 10 µM unless noted.
Test [13] concerns TK-10 renal. The settings on record: 10 µM unless noted.
In test [14] the test system is ACHN renal. As to conditions: 10 µM unless noted.
The test system of test [15] is CAKI-1 renal. As to conditions: 10 µM unless noted.
Test [16] has as its system A498 renal. As to conditions: 10 µM unless noted.
In test [17] the test system is CCRF-CEM leukemia. The settings on record: 10 µM unless noted.
In test [18] the test system is MOLT-4 leukemia. As to conditions: 10 µM unless noted.
Test [19] has as its system SNB-75 CNS. The settings on record: 10 µM.

Compounds without any hit were thinned out: in the full panel of roughly 83,000, 20% have a hit.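 Treatment: one concentration, 48 hours, 96-well format. Scoring: percent growth, with anything below 10 considered active.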 Values without a mark were called inactive. Activity calls are given as the source filed them.

`Cn1c(=O)cc(NC(=O)CN2CCN(c3cc4c(cc3F)c(=O)c(C(=O)O)cn4C3CC3)CC2)[nH]c1=O`: the growth is 99% in [1]; 98.4% in test [2]; 101% in [3]; 95.2% in test [4]; 101% in test [5]; 96.3% in test [6]. Moreover, the growth in test [7] is 99.5%; in test [8], 107%; in test [9], 107%; in test [10], 92.9%; in test [11] it was 97.4%; in test [12], 88.7%. In addition, the growth in test [13] was 105%; in test [14], 99.9%; in test [15] it was 88.2%; in test [16] it was 102%; in test [17], 103%; in test [18] it was 107%.
Turning to `O=C(c1ccccc1)C1OC1c1ccc([N+](=O)[O-])cc1` (stereo unspecified), the growth is 70.8% in [1]; 70% in test [19]; 64.8% in test [3]; 63.2% in [4]; 52.7% in test [5]; 71.4% in [6]. Further, the growth in test [7] was 29%; in test [8] it was 97.4%; in test [10] it was 89.2%; in [11], 76.7%; in test [12] it was 136%; in [13] it was 50%. Further, the growth was 75.3% in [14]; 72.7% in [15]; 110% in test [16]; 35.1% in test [17]; 76.2% in test [18].
On to `Cc1ccc(Nc2nnc(-c3ccc(Cl)cc3)o2)c(C)c1`, for which the growth was 44.7% in test [1]; 78.7% in test [19]; 95.8% in test [2]; 83.8% in test [3]; 92.1% in test [4]; 92.7% in [5]. For the same compound, the growth in test [6] was 70.8%; in test [7] it was 75.9%; in test [9] it was 67.9%; in test [11], 97.7%; in test [12] it was 82.6%; in test [13] it was 102%. The growth was 95.7% in [14]; 89.6% in [15]; 81.6% in test [16]; 83.3% in [17]; 61.7% in test [18].
With `O=C(CSC1CCc2ccccc21)N/N=C/c1ccccc1O` (stereo unspecified), the growth was 33.6% in test [1]; 71.7% in test [19]; 60.5% in test [2]; 48.7% in test [3]; 50.6% in test [4]; 47.7% in test [5]. In addition, the growth in test [6] is 36.4%; in [7] it was 40.4%; in test [8], 57.2%; in test [11], 59.9%; in [12], 20%; in test [13], 37.1%. Moreover, the growth is 34% in [14], 101% in [16], 18.2% in test [17] and 2.59% (active) in test [18].
`O=c1cc/c(=N\Nc2ccccc2)c(=O)/c1=N/Nc1ccccc1`: the growth was 104% in test [1]; 106% in test [19]; 111% in test [2]; 104% in [3]; 87% in test [5]; 101% in [6]. Moreover, the growth in test [7] was 89%; in test [8] it was 103%; in test [9], 126%; in test [10] it was 100%; in test [11] it was 112%; in [12], 97.5%. For the same compound, the growth in test [13] is 170%; in [14], 99.7%; in test [16], 93%; in [17] it was 86.7%; in test [18] it was 106%.
On to `Cc1c(C(N)=O)sc2c1c(=O)n(Cc1ccccc1)c1nnc(Nc3ccccc3)n21`, for which the growth was 96.1% in test [1]; 101% in [2]; 97.2% in test [3]; 96.9% in [4]; 105% in test [5]; 92.5% in test [6]. Further, the growth in test [7] was 93.5%; in [8], 109%; in test [9], 103%; in test [10], 94.1%; in test [11], 99.2%; in test [12], 67.9%. The growth was 113% in test [13], 96.4% in test [14], 82% in test [15] and 110% in test [16].
On to `Cc1cc(N/N=C/c2nc(-c3ccccc3)oc2C)c2cc(Cl)ccc2n1`, for which the growth in test [1] is -83.3% (active); in test [2], -31.2% (active); in [3] it was -76.9% (active); in test [4], -61.1% (active); in test [5] it was 20.4%; in test [6], 86.3%. Moreover, the growth is -76.8% (active) in test [7]; -96.4% (active) in test [8]; 110% in test [9]; -59.4% (active) in test [10]; -84.9% (active) in [11]; -99.2% (active) in test [12]. Also, the growth is -76.3% (active) in test [13]; -80.1% (active) in [14]; 14.4% in test [15]; 68.4% in test [16]; -34.6% (active) in test [17]; -39.2% (active) in test [18].
Regarding `O=C1C(Cl)=C(Nc2ccccn2)C(=O)c2ccccc21`, the growth was 43.5% in test [1]; 62.1% in test [19]; 93.2% in test [2]; 42.2% in test [3]; 63.6% in [4]; -84.2% (active) in [5]. Besides, the growth in test [6] was 1.2% (active); in [7], 14.5%; in [9] it was 88.2%; in test [10] it was 98.1%; in [11], 5.54% (active); in [12], 12.6%. Moreover, the growth is 17% in [14]; 53.1% in test [15]; 100% in [16]; 56.4% in test [17]; 62.8% in test [18].

These data come from PubChem BioAssay (NCI).
